# Source: PubChem BioAssay (Broad Institute)
# CASP6 VEID inh – blocks human caspase-6 cleavage activity | purified caspase-6, Z-VEID-R110 cleavage fluorescence | inhibition, % at 12.5 µM | actives 0.53% (n = 350,000) | AID 686996;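 active means mean inhibition across replicates at least about 35%, with every replicate also reaching that limit, limit read from the data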;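 further: 0% = median of neutral control wells and 100% = no fluorescence left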
# NSD2 inh – inhibitors of human histone methyltransferase NSD2; O96028; NSD2 peptide methylation, AlphaScreen, 120 min; inhibition, % at 12.5 µM; actives 0.54% (n = 310,000); AID 743445; in the data active means inhibition above about 50%
# Target sequence (O96028 whole entry, looked up): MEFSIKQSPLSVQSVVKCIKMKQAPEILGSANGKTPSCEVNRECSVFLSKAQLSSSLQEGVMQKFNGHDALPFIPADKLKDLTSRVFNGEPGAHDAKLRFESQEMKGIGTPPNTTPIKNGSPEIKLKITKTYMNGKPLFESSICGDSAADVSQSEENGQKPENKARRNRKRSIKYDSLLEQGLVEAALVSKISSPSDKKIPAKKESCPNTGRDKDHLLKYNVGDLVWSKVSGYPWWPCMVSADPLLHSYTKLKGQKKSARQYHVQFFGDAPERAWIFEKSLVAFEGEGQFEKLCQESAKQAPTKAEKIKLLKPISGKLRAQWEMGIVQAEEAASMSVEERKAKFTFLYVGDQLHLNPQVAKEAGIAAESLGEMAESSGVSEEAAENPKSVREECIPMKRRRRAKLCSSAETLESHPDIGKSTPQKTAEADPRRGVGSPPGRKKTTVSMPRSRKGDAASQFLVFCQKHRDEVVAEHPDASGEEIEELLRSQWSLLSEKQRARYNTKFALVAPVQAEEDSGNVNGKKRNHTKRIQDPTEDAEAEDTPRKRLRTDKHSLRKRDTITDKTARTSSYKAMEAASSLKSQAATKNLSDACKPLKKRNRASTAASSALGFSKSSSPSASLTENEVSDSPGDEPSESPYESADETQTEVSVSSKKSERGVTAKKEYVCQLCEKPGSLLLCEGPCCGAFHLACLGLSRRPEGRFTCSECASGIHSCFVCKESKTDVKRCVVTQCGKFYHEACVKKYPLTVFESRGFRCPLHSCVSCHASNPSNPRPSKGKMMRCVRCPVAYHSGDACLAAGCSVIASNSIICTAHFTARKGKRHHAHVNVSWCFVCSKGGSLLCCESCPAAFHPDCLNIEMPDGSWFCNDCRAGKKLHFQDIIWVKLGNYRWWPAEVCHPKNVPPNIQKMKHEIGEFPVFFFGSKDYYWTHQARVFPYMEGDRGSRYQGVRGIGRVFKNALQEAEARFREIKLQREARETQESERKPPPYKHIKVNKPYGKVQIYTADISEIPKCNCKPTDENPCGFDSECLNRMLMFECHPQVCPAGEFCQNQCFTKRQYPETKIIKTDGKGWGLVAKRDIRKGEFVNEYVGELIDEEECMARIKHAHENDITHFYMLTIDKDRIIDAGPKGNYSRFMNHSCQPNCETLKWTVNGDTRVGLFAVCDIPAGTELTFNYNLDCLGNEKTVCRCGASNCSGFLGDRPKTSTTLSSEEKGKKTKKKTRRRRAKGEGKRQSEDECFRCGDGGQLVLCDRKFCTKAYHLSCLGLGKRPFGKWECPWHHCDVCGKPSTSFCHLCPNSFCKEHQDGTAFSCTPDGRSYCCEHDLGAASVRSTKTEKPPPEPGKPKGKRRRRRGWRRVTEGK
# Ecoli rRNA inh – selective bacterial rRNA inhibition in E. coli. actives 1.6% (n = 350,000). E. coli WT GFP vs humanized-ribosome RFP mutants, fluorescence, 24 h; active compounds read low; DMSO median 0, no signal -100. GFP signal change (wild-type ribosome), % (no concentration beside the values);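 active means significant combined selectivity score with lowered wild-type GFP, culture density cut under 30%, mutant RFP and density less affected; inactive means any of these conditions unmet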
# RAD52 anneal inh – inhibitors of human RAD52 DNA annealing; inhibition, % at 18.7 µM; recombinant RAD52 DNA annealing, FRET fluorescence; P43351; actives 0.46% (n = 360,000);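 active means every replicate showing at least 50% inhibition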
# MLL AF4-AF9 inh – inhibitors of human MLL-AF4/AF9 interaction. AlphaScreen, biotin-AF4 peptide binding to FLAG-AF9. actives 0.47% (n = 350,000). AID 651704. inhibition, % at 10 µM. P42568;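 active means every replicate reaching a set inhibition limit, whatever the replicate mean, cut at about 25% in these data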;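 further: 0% = plate neutral control median and 100% = total signal loss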
# * = called active by the depositor; ? = inconclusive; / = not tested or not shown. Shown are actives, neighbours in structure and some others; about 2.5% of the full set was active somewhere.
SMILES,CASP6 VEID inh,NSD2 inh,Ecoli rRNA inh,RAD52 anneal inh,MLL AF4-AF9 inh
CCOC(=O)/C(C#N)=C/c1c(N2CCN(c3cccc(Cl)c3)CC2)nc2c(C)cccn2c1=O,53*,/,9,-16,5
CSc1ccc(-c2nc(CSCC(=O)N3CCOCC3)c(C)o2)cc1,6,1,-11,8,/
Cc1ccc(S(=O)(=O)C2(C(=O)N3CCN(c4cc(C)ccc4C)CC3)CC2)cc1,2,-1,-31,-17,38*
C/C=C/c1ccc([C@H]2[C@@H](CNC(=O)c3ccccc3)N(C(C)=O)[C@H]2CO)cc1,/,/,-1,/,/
COc1ccc(NC(=O)Nc2ccc3c(c2)OC[C@H](C)NC[C@@H](C)[C@@H](OC)CN(C)C3=O)cc1,1,/,-1,-7,3
O=C(CSc1nc2cc(Cl)ccc2s1)c1ccco1,6,/,-21*,-55,1
COc1ccc2[nH]c3c(NCCC4=CCCCC4)ncnc3c2c1,0,1,-54*,-5,5
CCC(=O)Nc1ccc2c(c1)OC[C@@H](C)N(CC1CCCCC1)C[C@@H](C)[C@H](OC)CN(C)C2=O,/,/,-1,/,/
FC(F)Oc1ccc(-n2cc(-c3ccccc3)[n+]3c2CCCCC3)cc1,-1,-2,-28*,8,0
CC1CCN(CC(=O)Nc2ccc(S(=O)(=O)N3CCCCC3)cc2)CC1,-3,1,-2,-13,2
Cn1c(SCc2ccc(C#N)cc2)nnc1-c1ccncc1,-2,0,11,0,-3
CN(C)CCOCCOc1ccc(Cl)cc1C(C)(C)C,-2,5,-26,30,0
C[C@@H]1CCCCO[C@@H](CN(C)Cc2ccc3c(c2)OCO3)[C@@H](C)CN([C@@H](C)CO)C(=O)c2cc(NS(=O)(=O)c3ccc(F)cc3)ccc2O1,-2,/,7,7,8
COc1ccc(CN(C)C[C@@H]2OCCCC[C@H](C)Oc3ccc(NS(=O)(=O)c4ccc(Cl)cc4)cc3C(=O)N([C@H](C)CO)C[C@@H]2C)cc1,1,/,-12,55*,8
Cc1ccc(Nc2nc(N)c([N+](=O)[O-])c(N3CCOCC3)n2)cc1C,1,13,-30,-16,17
CC(=O)N1CCN(C(=O)c2oc3ccccc3c2C)CC1,0,0,12,-12,-2
Cc1ccc(N=c2c([N+](=O)[O-])nn(-c3ccccc3)n2O)c(C)c1,2,40,-25*,-8,?
Cn1c(=O)c2c(nc(N3CCc4ccccc4C3)n2C)n(C)c1=O,4,0,-22*,-8,0
N#C[C@@H]1[C@@H](c2ccc(C#Cc3cccnc3)cc2)[C@@H](CO)N1C(=O)NC1CCCC1,/,/,-5,/,/
COc1ccc(N2CCN(C(=O)c3[nH]c(C(F)(F)F)nc3-c3ccccc3)CC2)cc1,3,/,-26*,-36,3
CCOC(=O)CCCc1ccc(/C(C)=N/NC(=S)NC)cc1,0,1,-32,2,7
C=C1CCC2[C@](C)(CO)[C@H](O)CC[C@@]2(C)[C@@H]1/C=C/C1=CCOC1=O (some centres undefined),6,/,/,-10,-1
COc1cc2[nH]c(=S)nc(NC3CCCCCC3)c2cc1OC,-5,/,-39,58*,4
C[C@@H]1CN([C@@H](C)CO)C(=O)c2cc(-c3cccc(C#N)c3)cnc2O[C@@H]1CN(C)Cc1ccncc1,-1,/,-4,-6,-3
C[C@H](CO)N1C[C@H](C)[C@@H](CN(C)S(=O)(=O)c2ccc(Cl)cc2)Oc2c(NC(=O)c3cnccn3)cccc2C1=O,/,/,-3,/,/
SMILES,CASP6 VEID inh,NSD2 inh,Ecoli rRNA inh,RAD52 anneal inh,MLL AF4-AF9 inh
Cc1cc(=O)[nH]c(SCC(=O)Nc2ccc(S(N)(=O)=O)cc2)n1,52*,-1,12,-20,-5
O=C(O)c1cccc(N2C(=O)/C(=C/c3ccc(SCc4ccc(Cl)cc4)o3)SC2=S)c1,72*,112*,1,-82,0
CCC(=O)N1C[C@H](C)[C@@H](OC)CN(C)C(=O)c2cc(NC(=O)C3CCCCC3)ccc2OC[C@@H]1C,1,/,0,-3,0
C/C(=N\NC(=O)c1cc(O)ccc1O)c1cccc(NC(=O)c2ccc(Cl)cc2)c1,53*,8,-26*,-6,-2
O=C(Cn1nc(CNc2ccc(Cl)cc2)[n+]2c1CCCCC2)c1ccc(Br)cc1,/,5,/,/,/
Cn1c(CSCCOc2ccccc2)n[nH]c1=S,45*,-1,/,-15,0
O=C(NCCc1ccncc1)[C@H]1[C@H](CO)[C@H]2Cn3c(ccc(-c4ccccc4)c3=O)[C@H]2N1C(=O)C1CC1,0,/,0,10,-4
Oc1ccccc1C=NCC(O)c1ccccc1 (centres undefined),4,-2,1,-18,5
CC(C)NC(=O)Nc1ccc2c(c1)C(=O)N([C@@H](C)CO)C[C@@H](C)[C@H](CN(C)C(=O)CCC(F)(F)F)OCCCC[C@H](C)O2,-2,/,1,1,-3
CCOCCCNC(=O)/C=C1\Sc2ccccc2N(Cc2ccccc2F)C1=O,2,/,-17*,-7,-3
CC1=C/C(=C(/c2cc(C)c(O)c(Br)c2)c2ccccc2S(=O)(=O)O)C=C(Br)C1=O,14,44,-12,-41,47*
COc1ccc(NC(=O)Nc2ccc3c(c2)CC(=O)N([C@@H](C)CO)C[C@@H](C)[C@@H](CN(C)C(=O)Nc2ccc(OC)cc2)O3)cc1,2,/,-2,3,1
CCOC(=O)CCCCC(=O)c1[nH]c(=O)[nH]c1CSc1nc(-c2ccccc2)c(C#N)c(=O)[nH]1,/,15,7,-16,?
C[C@H](CO)N1C[C@H](C)[C@@H](CN(C)Cc2ccc(Cl)c(Cl)c2)Oc2ccc(NC(=O)CCCN(C)C)cc2CC1=O,-70,/,-60,59*,18
C[C@@H]1CN([C@@H](C)CO)C(=O)c2cc(C3=CCCCC3)cnc2O[C@H]1CN(C)S(C)(=O)=O,/,/,8,/,/
COc1ccccc1/C=C/C(=O)Nc1ccc(S(=O)(=O)Nc2cc(C)on2)cc1,-2,26,-35*,-16,-1
Cc1ccc(-c2nnc(NC(=O)c3ccco3)o2)c(C)c1,-3,0,-24*,-4,1
CCOc1ccc(C2C3=C(CCCC3=O)Nc3ccc4ncccc4c32)cc1 (centres undefined),3,-6,-13,7,-6
Fc1ccccc1CSc1ccc(-c2ccco2)nn1,8,/,2,-10,-1
COc1cccc(NC(=O)N[C@@H]2CC[C@H](CC(=O)N3CCCCC3)O[C@@H]2CO)c1,14,/,1,-4,-2
CC(C)(C)C(=O)c1c(N)[nH]c(C(=O)c2ccccc2)c1-c1ccc(Cl)cc1Cl,0,/,-30*,-5,-1
O=C1NC(=O)/C(=C\c2ccc(Br)o2)S1,49*,11,1,-22,-2
CSCCC(=O)Nc1nc(-c2ccccn2)cs1,2,3,-29*,-23,0
Cc1ccccc1C(=O)Nc1c(C(=O)N(CCN(C)C)Cc2ccco2)oc2ccccc12,-2,15,0,-16,13
CC(C)NC(=O)N(C)C[C@@H]1Oc2ccc(NS(C)(=O)=O)cc2C(=O)N(C)C[C@@H]1C,/,/,0,/,/
COc1cc(CNCc2ccccn2)ccc1OCc1cccc(Cl)c1,-4,14,-41*,0,18
N#Cc1c(Cl)nsc1NN,22,11,-7,-42,51*
